Bioassay records deposited in PubChem by National Center for Advancing Translational Sciences (NCATS).
Rows were chosen to be rich in hits. Some 10% of all compounds tested hit in one or more screens of this group.
ALDH1A1 block – inhibitors of human aldehyde dehydrogenase 1A1; Potency, µM (top dose mostly 75.3 µM), for inactives: at the highest dose activity, negative = inhibition, hits mostly inhibitors; AID 1030; Purified ALDH1A1, NADH fluorescence, propionaldehyde substrate; actives 7.3% (n = 220,000);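 further: potency means the concentration at half of the fitted maximal effect; plate controls were no enzyme wells and a reference inhibitor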
KinaseGlo FLuc – blocks Kinase-Glo luciferase, a counter-screen artifact | Q27757 | Kinase-Glo luciferase, ATP luminescence, 8 min | Potency, µM (titrated, usually from 38.3 µM), for inactives: top-dose activity change, negative = inhibition, usual class: inhibitors | actives 0.28% (n = 200,000); active means well fitted inhibition curve with a large enough effect; inconclusive means small, poorly fitted or top-dose-only effect; further: potency means the concentration at half of the fitted maximal effect; nearly all actives have a fitted effect of over 60% in size
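Substrate mix (final 50 mM imidazole pH 7.2, 50 mM KCl, 7 mM MgCl2, 10 uM ATP, 0.01% Tween 20, 0.05% BSA) plus pin-tool compound, then Kinase-Glo detection mix; 8 min ambient, luminescence read.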
LMNA splice mod – modulators of lamin A splicing; HeLa LMNA splicing GFP/RFP minigene ratio, 48 h; Potency, µM (highest dose often 46.1 µM), for the others: at the highest dose ratio change, negative = inhibition, usual class: inhibitors; actives 0.01% (n = 200,000); active means well fitted inhibition curve with a large enough effect in the signal ratio, with a control signal flat, not every such curve was filed as active; inconclusive means small, poorly fitted or top-dose-only effect, or effect the other way, or a change in a side signal; the % refers to the signal ratio; further: potency means the concentration at half of the fitted maximal effect
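Read-out is the ratio of GFP to DsRed2 object intensity, acquired by 488 nm laser-scanning cytometry on HeLa lamin A-EGFP minigene reporter cells. Compound incubation 48 hrs at 37 °C in Opti-MEM with 2% FBS; DMSO 0.5% final.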
IMPase inh – membrane-permeable compound that blocks inositol monophosphatase; 120,000 tested, under 10 active; inhibition (IP1 accumulation), % at 46.1 µM; CHO-M1 cells, IP1 accumulation, HTRF TR-FRET ratio; P97697; active means well fitted curve in the direction sought with a large enough effect in the signal ratio, not every such curve was filed as active; inconclusive means small, poorly fitted or top-dose-only effect, or a change in a side signal; inactive means no such curve, though single readings can be large or run the other way; the % refers to the signal ratio;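 further: cells stimulated with carbachol in lithium chloride buffer; plate controls were DMSO basal wells for no effect and reference inhibitor wells for full effect; higher means more IMPase inhibition seen as more IP1 and lower FRET ratio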
Target sequence (P97697 whole entry, looked up): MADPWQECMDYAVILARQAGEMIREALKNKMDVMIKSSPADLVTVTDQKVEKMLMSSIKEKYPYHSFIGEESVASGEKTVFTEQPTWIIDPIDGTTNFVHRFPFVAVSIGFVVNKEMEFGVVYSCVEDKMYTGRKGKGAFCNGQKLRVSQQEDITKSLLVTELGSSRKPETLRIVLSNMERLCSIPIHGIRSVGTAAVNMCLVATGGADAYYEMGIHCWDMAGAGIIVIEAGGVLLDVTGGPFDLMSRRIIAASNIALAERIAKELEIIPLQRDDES
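Seeded CHO-M1 cells were dosed with compound at up to 46 uM, stimulated with carbachol for 30 min, then lysed in IP-One detection reagents. Higher IP1 lowers the TR-FRET signal.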
PNC assembly inh – inhibitors of perinucleolar compartment assembly. AID 2417. PC3M PTB-GFP, PNC prevalence imaging, 16 h; stronger effect = lower value. activity change (PNC), negative = inhibition, % at 10 µM. actives 3.1% (n = 140,000);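 active means readout at or below -70, meaning at least 70% loss of cells showing the perinucleolar compartment, a nuclear body marking cancer cells; inconclusive means readout between -30 and a set limit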;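 further: plate controls were DMSO wells for no effect and camptothecin positive control wells for full effect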
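Compounds are pinned in duplicate onto adhered PC3M cells stably expressing GFP-tagged PTB and incubated 16 h at 37 C. Cells are then fixed, nuclei stained with Hoechst, and PNC-positive cells counted.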
HPGD block – HPGD (human) dehydrogenase inhibition | purified HPGD, NADH fluorescence kinetic, PGE2 substrate | actives 4.3% (n = 150,000) | P15428 | Potency, µM, without a hit: at the top dose activity change, negative = inhibition, usual class: inhibitors; further: potency means the concentration at half of the fitted maximal effect
Target sequence (P15428 whole entry, looked up): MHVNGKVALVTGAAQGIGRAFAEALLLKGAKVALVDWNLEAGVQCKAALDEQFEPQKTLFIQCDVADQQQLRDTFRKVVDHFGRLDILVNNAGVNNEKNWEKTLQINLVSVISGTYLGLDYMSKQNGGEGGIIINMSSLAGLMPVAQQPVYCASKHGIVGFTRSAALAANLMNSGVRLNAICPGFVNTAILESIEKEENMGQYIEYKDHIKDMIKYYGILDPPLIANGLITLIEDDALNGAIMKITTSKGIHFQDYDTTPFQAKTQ
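20 nM HPGD preincubated 15 min at room temperature with compound in 50 mM Tris-HCl pH 8, 0.01% Tween 20. Started with 1 mM NAD+ and 30 uM prostaglandin E2; NADH fluorescence (360/450 nm) read 5 times over 30-s intervals, last minus first.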
An asterisk follows results filed as active; [ ] = dose if it differs, or a comment. Unless noted, the call rests on the fitted dose curve; in most records, active means well fitted inhibition curve with a large enough effect (not every such curve was filed as active); inconclusive means small, poorly fitted or top-dose-only effect, or another doubt; inactive means no such curve, though single readings can be large or run the other way. Unless noted, on the % scale 0 is the no-effect control and ±100 the full control effect.

Screening COc1ccc(S(=O)(=O)Nc2nnc(CC(C)(C)C)s2)cc1 returned ALDH1A1 block 11µM*, KinaseGlo FLuc -1% and LMNA splice mod 27%[46 µM].
For N/C(Cc1cccc2ccccc12)=N\OC(=O)c1ccc(Br)o1 the results were ALDH1A1 block 10µM* and KinaseGlo FLuc -3%.
O=C(NCc1ccc2c(c1)OCO2)C1CCN(S(=O)(=O)N2CCCCC2)CC1 was read as ALDH1A1 block 5µM*, KinaseGlo FLuc 2%, LMNA splice mod inconclusive, PNC assembly inh 28 and HPGD block -8%.
`NC(=O)C[C@@H](N)C(=O)O` gave ALDH1A1 block 10%.
`COc1ccc2c(c1)-c1nc(NC(=O)c3ccco3)sc1CC2` gave ALDH1A1 block inconclusive, KinaseGlo FLuc 0%, LMNA splice mod inconclusive, PNC assembly inh 3 and HPGD block -23%.
`COc1ccccc1/C=C(\C#N)c1nc(-c2cc3ccccc3oc2=O)cs1` gave IMPase inh -15.
Screening O=[N+]([O-])c1ccccc1/C=N/Nc1nnc(-c2ccccc2)c(-c2ccccc2)n1 returned ALDH1A1 block 0.28µM*, KinaseGlo FLuc 3%, LMNA splice mod -6%, IMPase inh 4, PNC assembly inh -5 and HPGD block 0%.
Screening COC(=O)c1ccc2c(=O)n(-c3ccccc3)c(=S)[nH]c2c1 returned ALDH1A1 block inconclusive, KinaseGlo FLuc -2% and LMNA splice mod inconclusive.
CCCn1nc(NC(=O)c2cccs2)c2cc3cc(OC)ccc3nc21 was read as ALDH1A1 block inconclusive, KinaseGlo FLuc -3%, LMNA splice mod 16%, IMPase inh -3, PNC assembly inh -90* and HPGD block inconclusive.
CC(=O)C1=C(C)NC2(O)c3ccccc3C(=O)C12O (centres undefined) was read as ALDH1A1 block 11µM* and KinaseGlo FLuc 1%.
For CCOc1cc(C(=O)Nc2ccc(-c3nnc4n3CCCCC4)cc2)cc(OCC)c1OCC the results were LMNA splice mod 13%[46 µM].
Screening O=c1[nH]c(-c2ccc(O)cc2)nc2scc(-c3cccs3)c12 returned ALDH1A1 block inconclusive and LMNA splice mod 5%[46 µM].
For COC(=O)c1c(NC(C)=O)sc(Cc2ccccc2)c1C the results were ALDH1A1 block -4%, KinaseGlo FLuc -4%, LMNA splice mod 6%, IMPase inh 8, PNC assembly inh 52 and HPGD block -9%.
For S=c1[nH]nc(COc2ccccc2)n1/N=C/C=C/c1ccccc1 the results were ALDH1A1 block -14%, KinaseGlo FLuc 6%, LMNA splice mod -12%, IMPase inh 6, PNC assembly inh 0 and HPGD block 5µM*.
`O=C1C(=O)N(CCO)C(c2ccccc2)/C1=C(\O)c1ccccc1` (centres undefined) gave ALDH1A1 block 4%, KinaseGlo FLuc 1%, LMNA splice mod 5%, IMPase inh 1, PNC assembly inh 37 and HPGD block -8%.
Cc1ccc(C(C[N+](=O)[O-])Sc2ccc(N)cc2)cc1 (centres undefined) was read as ALDH1A1 block 4µM*.
Cc1cccc(Oc2nc3ccccn3c(=O)c2/C=C(\C#N)C(=O)NC2CCS(=O)(=O)C2)c1 (centres undefined) was read as ALDH1A1 block inconclusive, KinaseGlo FLuc -1%, LMNA splice mod inconclusive, PNC assembly inh -104* and HPGD block -12%.
